Screening results deposited in PubChem BioAssay by National Center for Advancing Translational Sciences (NCATS).
HPGD block: inhibitors of human 15-hydroxyprostaglandin dehydrogenase (HPGD). actives 4.3% (n = 150,000). AID 894. purified HPGD, NADH fluorescence kinetic, PGE2 substrate. Potency, µM, actives largely listed as inhibitors. P15428
Target sequence (P15428 whole entry, looked up): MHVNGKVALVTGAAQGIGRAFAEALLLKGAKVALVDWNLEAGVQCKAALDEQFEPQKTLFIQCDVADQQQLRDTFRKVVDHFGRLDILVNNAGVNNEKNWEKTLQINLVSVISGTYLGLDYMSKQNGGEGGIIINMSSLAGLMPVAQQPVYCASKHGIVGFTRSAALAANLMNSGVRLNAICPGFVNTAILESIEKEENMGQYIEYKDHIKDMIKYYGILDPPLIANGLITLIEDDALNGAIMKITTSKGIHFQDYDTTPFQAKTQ
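NADH formation kinetics: reaction with 30 uM PGE2 and 1 mM NAD+ (final), 20 nM enzyme, Tris-HCl pH 8 with Tween 20, after 15 min compound preincubation at room temperature. Fluorescence change, last versus first of five reads.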
Tau fibril FP: inhibitors of human tau fibril formation | P10636 | K18 P301L tau heparin fibrillization, Alexa594 FP, 6 h | Potency, µM (series often up to 57.7 µM), usual class: inhibitors | actives 0.39% (n = 280,000) | AID 1468; active = well fitted curve in the direction sought with a large enough effect; inconclusive = small, poorly fitted or top-dose-only effect, or another doubt; inactive = no such curve, though single readings can be large; an effect the other way counts as inactive or inconclusive; also: nearly all actives have a fitted effect of over 55% in size
Target sequence (P10636 561-689 P618L limits assumed): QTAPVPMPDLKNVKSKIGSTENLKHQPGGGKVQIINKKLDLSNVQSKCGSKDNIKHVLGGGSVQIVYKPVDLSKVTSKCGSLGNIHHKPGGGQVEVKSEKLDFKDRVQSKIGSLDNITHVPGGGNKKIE
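Read-out: fluorescence polarization of Alexa 594-labeled tau (0.24 uM), 555 nm excitation, 632 nm emission. Mixtures held 15 uM unlabeled K18 P301L, compound and 20 uM heparin, pH 7 acetate buffer, incubated 6 hr at 37 C.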
JMJD2E inh: blocks human JMJD2E demethylase activity. B2RXH2. JMJD2E catalytic domain, FDH-coupled NADH fluorescence (FDH is formaldehyde dehydrogenase). Potency, µM (titrated, usually from 57.1 µM), actives largely listed as inhibitors. actives 1.6% (n = 230,000). AID 2147; also: nearly all actives have a fitted effect of over 50% in size
Target sequence (B2RXH2 1-337 limits assumed): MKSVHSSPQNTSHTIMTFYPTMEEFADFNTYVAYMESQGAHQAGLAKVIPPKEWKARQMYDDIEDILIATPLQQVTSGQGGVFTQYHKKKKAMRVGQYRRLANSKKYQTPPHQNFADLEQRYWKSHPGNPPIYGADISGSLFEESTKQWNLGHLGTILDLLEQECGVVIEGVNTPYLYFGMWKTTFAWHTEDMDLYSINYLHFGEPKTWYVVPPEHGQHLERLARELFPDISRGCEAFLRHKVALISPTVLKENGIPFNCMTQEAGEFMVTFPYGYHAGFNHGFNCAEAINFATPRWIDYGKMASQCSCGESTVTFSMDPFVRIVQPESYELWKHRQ
ALDH1A1 block: blocks purified human ALDH1A1 activity | P00352 | Purified ALDH1A1, NADH fluorescence, propionaldehyde substrate | Potency, µM (highest dose often 75.3 µM), hits mostly inhibitors | actives 7.3% (n = 220,000) | AID 1030
Tau fluor cs: counter-screen for tau fibril formation inhibitors; Potency, µM (series often up to 57.7 µM); actives 0.93% (n = 280,000); AID 1463; tau K18 P301L Alexa594 fluorescence, heparin fibrillization; active = well fitted curve in the direction sought with a large enough effect; inconclusive = small, poorly fitted or top-dose-only effect, or another doubt; inactive = no such curve, though single readings can be large; an effect the other way counts as inactive or inconclusive; also: nearly all actives have a fitted effect of over 55% in size
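Human K18 P301L tau (15 uM unlabeled plus 0.24 uM Alexa 594-labeled, final) in 100 mM sodium acetate pH 7 was mixed with compound and 20 uM heparin and incubated 6 hr at 37 C.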
Tau ThT inhib: inhibitors of human tau fibril formation, thioflavin T binding; recombinant tau K18 P301L (four-repeat tau fragment), heparin-induced fibrillization, ThT fluorescence; AID 1460; Potency, µM (top dose mostly 57.4 µM), actives largely listed as inhibitors; actives 2.1% (n = 270,000); active = well fitted curve in the direction sought with a large enough effect; inconclusive = small, poorly fitted or top-dose-only effect, or another doubt; inactive = no such curve, though single readings can be large; an effect the other way counts as inactive or inconclusive; also: nearly all actives have a fitted effect of over 55% in size
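Heparin-induced fibrillization of the P301L-mutant K18 repeat-domain fragment of human tau was followed by ThT binding in quantitative high-throughput format.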
Numbers stand for hits; [ ] = remark or other dose. Most compounds without a hit are left out; they make up all but 9.9% or so of the library. Unless noted, calls follow the shape of the dose curve; as a rule, active = well fitted inhibition curve with a large enough effect (not every such curve was filed as active); inconclusive = small, poorly fitted or top-dose-only effect, or another doubt; inactive = no such curve, though single readings can be large or run the other way.

For Cc1nnc(N/N=C/c2cc([N+](=O)[O-])c(N3CCC(C)CC3)cc2N2CCC(C)CC2)n1N the results were HPGD block 25.1µM, Tau fibril FP inactive, JMJD2E inh inconclusive, ALDH1A1 block 7.08µM, Tau fluor cs inconclusive and Tau ThT inhib 17.8µM.
`O=C(CN1C(=O)NC2(CCCCCC2)C1=O)Nc1ccc2c(c1)CCC2` gave Tau fibril FP inactive, JMJD2E inh inactive, ALDH1A1 block inactive, Tau fluor cs inactive and Tau ThT inhib inactive.
`Cc1ccc(NC(=O)c2ccc(Cl)c(N3C(=O)C=CC3=O)c2)cc1` gave HPGD block 3.5µM, Tau fibril FP inactive, JMJD2E inh inactive, ALDH1A1 block 3.2µM, Tau fluor cs inactive and Tau ThT inhib inactive.
Screening COc1ccc(Nc2nc(Nc3ccc(OC)cc3OC)nc(N3CCN(C)CC3)n2)c(OC)c1 returned HPGD block inactive, Tau fibril FP inconclusive, JMJD2E inh inactive, ALDH1A1 block inactive, Tau fluor cs 10µM[quencher] and Tau ThT inhib inconclusive.
`CCOc1ccc(C2/C(=C(\O)c3ccc(OC)c(OC)c3)C(=O)C(=O)N2c2cc(C)on2)cc1OC` (stereo not given) gave HPGD block inactive, Tau fibril FP inactive, JMJD2E inh inactive, ALDH1A1 block inactive, Tau fluor cs inactive and Tau ThT inhib inactive.
Cc1nn2c3c(cnc2c1-c1ccccc1)C(=O)CC(c1ccccc1)C3 (stereo not given) was read as HPGD block inactive, Tau fibril FP inactive, JMJD2E inh inactive, ALDH1A1 block inconclusive, Tau fluor cs inactive and Tau ThT inhib inactive.
`O=C(NC(=S)Nc1ccc2c(c1)OCCO2)c1cccc2ccccc12` gave HPGD block inactive, Tau fibril FP inconclusive, JMJD2E inh inactive, ALDH1A1 block 13µM, Tau fluor cs inconclusive and Tau ThT inhib inconclusive.
`CCOc1cccc2oc(-c3ccccc3Cl)cc(=O)c12` gave HPGD block 45µM, Tau fibril FP inactive, ALDH1A1 block inactive, Tau fluor cs inactive and Tau ThT inhib inactive.
`CCOC(C)=O` gave HPGD block inactive and ALDH1A1 block inconclusive.
Screening CN(Cc1cccc(Cl)c1Cl)c1ccc(S(=O)(=O)N2CCCCC2)cc1[N+](=O)[O-] returned HPGD block inactive, Tau fibril FP inactive, JMJD2E inh inactive, ALDH1A1 block inconclusive, Tau fluor cs inactive and Tau ThT inhib inactive.
For COc1cccc(Nc2nc(-c3sc(NC(=O)CC(C)C)nc3C)cs2)c1 the results were HPGD block inactive, Tau fibril FP inactive, JMJD2E inh inactive, ALDH1A1 block inconclusive, Tau fluor cs 16µM[quencher] and Tau ThT inhib 16µM.
For Cc1cc2cc(CNC(=O)COc3ccccc3)ccc2n1C the results were Tau fibril FP inactive, JMJD2E inh inactive, Tau fluor cs inactive and Tau ThT inhib inactive.
Screening N#C/C(=C/c1ccco1)C(N)=S returned Tau fibril FP inconclusive, JMJD2E inh inconclusive, Tau fluor cs inconclusive and Tau ThT inhib 28µM.
Screening Cc1c(C)c2c(cc(C)c3c(-c4ccccc4)coc32)oc1=O returned Tau fibril FP inactive, Tau fluor cs inactive and Tau ThT inhib inactive.
Screening CC12CN3CC(C)(CN(C1)C3c1c[nH]c3ccccc13)C2=O (stereo not given) returned Tau fibril FP inactive, JMJD2E inh inactive, ALDH1A1 block inactive, Tau fluor cs inactive and Tau ThT inhib inactive.
`COc1cc2oc(-c3ccc(O)cc3)cc(=O)c2c(O)c1OC` gave Tau fibril FP inactive, JMJD2E inh inconclusive, Tau fluor cs inconclusive and Tau ThT inhib inconclusive.
Screening COc1cc(/C=N/NC(=O)CSc2ccccn2)ccc1O returned Tau fibril FP inactive, JMJD2E inh inactive, Tau fluor cs inactive and Tau ThT inhib inactive.
Screening CNc1ccccc(C(=O)/C=C/c2ccccc2OC)c1=O returned HPGD block 12.6µM, Tau fibril FP inconclusive, JMJD2E inh inconclusive, ALDH1A1 block 10µM, Tau fluor cs inconclusive and Tau ThT inhib 15.8µM.
For CC(=O)Nc1ccc(S(=O)(=O)NCC(=O)OCC(=O)N2CCN(c3ccccc3)CC2)cc1 the results were HPGD block inactive, Tau fibril FP inactive, JMJD2E inh inactive, ALDH1A1 block 20µM, Tau fluor cs inactive and Tau ThT inhib inconclusive.
`COc1ccc(CCNC(=O)c2cnc3sc(N4CCOCC4)nn3c2=O)cc1` gave Tau fibril FP inactive, Tau fluor cs inactive and Tau ThT inhib inconclusive.
`O=C1CC(c2ccco2)CC2=C1C=Nc1ccccc1N2` (stereo not given) gave HPGD block inactive, Tau fibril FP inactive, JMJD2E inh inactive, ALDH1A1 block 2µM, Tau fluor cs inactive and Tau ThT inhib inconclusive.
CCOc1cc(C(=O)Nc2ccc3c4c(cccc24)C(=O)N3CC)cc(OCC)c1OCC was read as HPGD block inactive, Tau fibril FP inactive, JMJD2E inh inactive, ALDH1A1 block inconclusive, Tau fluor cs inactive and Tau ThT inhib inconclusive.
Screening CC(=O)c1ccc(N2CCN(C(=O)c3cc(-c4cccnc4)nc4ccc(Br)cc34)CC2)cc1 returned Tau fibril FP inactive, JMJD2E inh inactive, ALDH1A1 block inactive, Tau fluor cs inactive and Tau ThT inhib inactive.
`CC(NC(=O)c1nn(C)c(=O)c2ccccc12)c1ccccc1` (stereo not given) gave HPGD block inactive, Tau fibril FP inactive, JMJD2E inh inactive, ALDH1A1 block 16µM, Tau fluor cs inactive and Tau ThT inhib inactive.
For CCC(=O)Nc1sc(C(=O)OC)c(C)c1C(=O)OC the results were HPGD block 22µM, Tau fibril FP inactive, JMJD2E inh inactive, ALDH1A1 block inconclusive, Tau fluor cs inactive and Tau ThT inhib inactive.
COc1ccc(CCN2C(=O)C3C4C=CC(C5CC45)C3C2=O)cc1OC (stereo not given) was read as Tau fibril FP inactive, JMJD2E inh inactive, ALDH1A1 block 3.98µM, Tau fluor cs inactive and Tau ThT inhib inactive.
`COc1cc(S(=O)(=O)N2CCN(c3ccccc3F)CC2)c(OC)cc1Cl` gave HPGD block inactive, Tau fibril FP inactive, JMJD2E inh inactive, ALDH1A1 block 25.1µM, Tau fluor cs inactive and Tau ThT inhib inactive.
`CC1S/C(=N/N=C/c2cccs2)NC1=O` (stereo not given) gave Tau fibril FP inactive, JMJD2E inh inactive, ALDH1A1 block inactive, Tau fluor cs inactive and Tau ThT inhib inactive.
`COc1ccc(/C=C(\C#N)C(=O)NCC2CCCO2)cc1OC` (stereo not given) gave HPGD block 22.4µM, Tau fibril FP inactive, JMJD2E inh inconclusive, ALDH1A1 block inconclusive, Tau fluor cs inactive and Tau ThT inhib inactive.
For c1cncc(-c2cncnc2NC2CCNCC2)c1 the results were ALDH1A1 block 25µM.
For COc1ccc(/C=N/NC(=O)Cc2csc(Nc3cccc(C(F)(F)F)c3)n2)cc1C the results were HPGD block inactive, Tau fibril FP inconclusive, JMJD2E inh inactive, ALDH1A1 block inactive, Tau fluor cs 18µM[quencher] and Tau ThT inhib inconclusive.
O=C(Cn1ncc2c1-c1ccccc1OC2)N1CCN(Cc2ccc3c(c2)OCO3)CC1 was read as HPGD block inactive, Tau fibril FP inactive, JMJD2E inh inactive, ALDH1A1 block inactive, Tau fluor cs inactive and Tau ThT inhib inactive.
